{"source": "ChEMBL document CHEMBL4513146", "about": "“CO-ADD screening of Karazin Kharkiv National University (Ukraine) compounds”", "note": "Results with a measured potency or affinity are listed apart.", "data": [{"system": "Staphylococcus aureus", "conditions": "Concentration 32 ug.mL-1;; ASSAY_TEST Inhibition of Bacterial Growth; detection method Absorption (OD600); MEDIA CAMHB; plate type 384well; NBS; CORNING #3640; time 18 hr", "units": {"Inhibition": "%"}, "values": [{"smiles": "O=c1c2sccc2n2c(=S)[nH]nc2n1CC1CCCO1", "note": "(stereo not drawn)", "Inhibition": 3.07}, {"smiles": "COc1ccccc1CNC(=O)CSc1nnc2c3cc(-c4ccc(C)cc4)nn3ccn12", "Inhibition": -5.58}, {"smiles": "O=C(Cn1nc2c3cc(-c4ccc(F)cc4)nn3ccn2c1=O)N1CCCc2ccccc21", "Inhibition": -1.84}, {"smiles": "COc1ccccc1Cn1c(=O)c2sccc2n2c(=O)n(Cc3ccccc3)nc12", "Inhibition": 4.84}, {"smiles": "CCOC(=O)c1ccc(NC(=O)Cn2nc3c(N4CCOCC4)nccn3c2=O)cc1", "Inhibition": 2.06}, {"smiles": "Cc1nnc2c(SCC(=O)Nc3ccc(C#N)cc3)nc3ccccc3n12", "Inhibition": -1.63}, {"smiles": "O=C(CSc1nnc2c(=O)n(-c3ccccc3)ccn12)Nc1ccc2c(c1)OCO2", "Inhibition": 8.51}, {"smiles": "Cc1ccc(C)c(Cn2nc3n(CC(C)C)c(=O)c4sccc4n3c2=O)c1", "Inhibition": 12.61}, {"smiles": "O=C(Cn1nc2ccc(Sc3cccc(F)c3)nn2c1=O)Nc1ccc2c(c1)OCCO2", "Inhibition": 11.29}, {"smiles": "Cc1cc(C)cc(Nc2nc(C)cc3nn(CC(=O)N(C)c4cccc(C)c4)c(=O)n23)c1", "Inhibition": 5.67}, {"smiles": "CCOc1ccc(-n2ccn3c(SCC(=O)c4ccc(F)cc4)nnc3c2=O)cc1", "Inhibition": 21.72}, {"smiles": "O=C(Cn1nc2ccc(Sc3ccccc3)nn2c1=O)N1CCN(c2ccc(F)cc2)CC1", "Inhibition": 9.78}, {"smiles": "O=C(Cn1nc2ccc(-c3ccccc3)nn2c1=O)NC1CCCCC1", "Inhibition": 8.4}, {"smiles": "CC1CCN(C(=O)Cn2nc3n(Cc4cccs4)c(=O)c4sccc4n3c2=O)CC1", "Inhibition": 3.66}, {"smiles": "CC(C)NC(=O)CCn1c(=O)c2cc(Cl)ccc2n2c(=O)n(CC#N)nc12", "Inhibition": 0.39}, {"smiles": "O=C(Cn1nc2c3sc(N4CCCC4)nc3ncn2c1=O)Nc1ccccc1Br", "Inhibition": 3.7}, {"smiles": "O=C(CCc1nnc2ccc(-c3ccc(Cl)cc3)nn12)NCc1ccc(F)cc1Cl", "Inhibition": 11.56}, {"smiles": "O=c1c2nnc(SCc3ccccc3)n2ccn1-c1ccc(Br)cc1", "Inhibition": 12.69}, {"smiles": "O=C(Cn1nc2ccc(SCc3ccc(Cl)cc3)nn2c1=O)NCc1ccccc1", "Inhibition": 7.82}, {"smiles": "O=C(Cn1nc2c(SC3CCCCC3)nccn2c1=O)Nc1ccc(F)c(Cl)c1", "Inhibition": -11.33}, {"smiles": "COc1ccc(CNC(=O)Cn2nc3c(N4CC(C)CC(C)C4)nccn3c2=O)cc1", "note": "(stereo not drawn)", "Inhibition": 7.67}, {"smiles": "COc1cccc(Sc2nc3ccccc3n3c(=O)n(CC(=O)Nc4ccc(C)c(C)c4)nc23)c1", "Inhibition": 2.16}, {"smiles": "COc1ccc(CNC(=O)Cn2nc3c(SC4CCCCC4)nccn3c2=O)cc1", "Inhibition": 8.37}, {"smiles": "COC(=O)c1ccc(NC(=O)Cn2nc3c4sc(N5CCCC5)nc4ncn3c2=O)cc1", "Inhibition": -12.82}, {"smiles": "Cc1oc(-c2ccc(OC(C)C)cc2)nc1CSc1nc2ccccc2n2c(C(C)C)nnc12", "Inhibition": -4.43}, {"smiles": "CCc1ccc(N(Cc2ccc(F)cc2)S(=O)(=O)c2cccn3c(C)nnc23)cc1", "Inhibition": 6.87}, {"smiles": "O=C(Cn1nc2nc(Nc3ccc(F)cc3)ccn2c1=O)NCc1ccc(F)cc1Cl", "Inhibition": 7.6}, {"smiles": "O=C(Cn1nc2c(N3CCOCC3)nccn2c1=O)Nc1ccc(Br)cc1F", "Inhibition": 13.39}, {"smiles": "COc1cccc(-n2ccn3c(SCc4ccc(Cl)cc4)nnc3c2=O)c1", "Inhibition": -2.27}, {"smiles": "Cc1cc(C)cc(N(Cc2ccc(F)cc2)S(=O)(=O)c2cccn3c(C)nnc23)c1", "Inhibition": -7.01}, {"smiles": "CC(=O)c1ccc(NC(=O)Cn2nc3ccc(Sc4ccccc4)nn3c2=O)cc1", "Inhibition": 5.54}, {"smiles": "CSc1cccc(NC(=O)Cn2nc3c4c5c(sc4ncn3c2=O)CCCC5)c1", "Inhibition": -8.02}, {"smiles": "COc1ccc(C)cc1NC(=O)Cn1nc2c3cc(-c4ccc(Cl)cc4)nn3ccn2c1=O", "Inhibition": 8.09}, {"smiles": "COc1cccc(CN(c2ccc(C)c(F)c2)S(=O)(=O)c2ccc3nncn3c2)c1", "Inhibition": -7.58}, {"smiles": "Cc1ccc(C)c(Cn2nc3n(CCC(C)C)c(=O)c4sccc4n3c2=O)c1", "Inhibition": 8.96}, {"smiles": "Cc1ccc(-c2cc3c4nnc(CCC(=O)N5CCC(Cc6ccccc6)CC5)n4ccn3n2)cc1C", "Inhibition": 10.73}, {"smiles": "O=c1c2sccc2n2c(=O)n(Cc3ccccc3F)nc2n1CCc1ccccc1", "Inhibition": 9.4}, {"smiles": "Cn1c(=O)c2ccc(C(=O)NC3CCCCC3)cc2n2c(=O)n(Cc3cccc(C(F)(F)F)c3)nc12", "Inhibition": 12.74}, {"smiles": "Cc1ccc(-c2cc3c4nnc(CCC(=O)N5CCN(c6ccccc6F)CC5)n4ccn3n2)cc1C", "Inhibition": -1.08}]}, {"system": "Escherichia coli", "conditions": "Concentration 32 ug.mL-1;; ASSAY_TEST Inhibition of Bacterial Growth; detection method Absorption (OD600); MEDIA CAMHB; plate type 384well; NBS; CORNING #3640; time 18 hr", "units": {"Inhibition": "%"}, "values": [{"smiles": "O=c1c2sccc2n2c(=S)[nH]nc2n1CC1CCCO1", "note": "(stereo not drawn)", "Inhibition": -0.32}, {"smiles": "COc1ccccc1CNC(=O)CSc1nnc2c3cc(-c4ccc(C)cc4)nn3ccn12", "Inhibition": -8.49}, {"smiles": "O=C(Cn1nc2c3cc(-c4ccc(F)cc4)nn3ccn2c1=O)N1CCCc2ccccc21", "Inhibition": -5.07}, {"smiles": "COc1ccccc1Cn1c(=O)c2sccc2n2c(=O)n(Cc3ccccc3)nc12", "Inhibition": -5.32}, {"smiles": "CCOC(=O)c1ccc(NC(=O)Cn2nc3c(N4CCOCC4)nccn3c2=O)cc1", "Inhibition": -3.52}, {"smiles": "Cc1nnc2c(SCC(=O)Nc3ccc(C#N)cc3)nc3ccccc3n12", "Inhibition": -2.61}, {"smiles": "O=C(CSc1nnc2c(=O)n(-c3ccccc3)ccn12)Nc1ccc2c(c1)OCO2", "Inhibition": -2.5}, {"smiles": "Cc1ccc(C)c(Cn2nc3n(CC(C)C)c(=O)c4sccc4n3c2=O)c1", "Inhibition": 1.72}, {"smiles": "O=C(Cn1nc2ccc(Sc3cccc(F)c3)nn2c1=O)Nc1ccc2c(c1)OCCO2", "Inhibition": -2.18}, {"smiles": "Cc1cc(C)cc(Nc2nc(C)cc3nn(CC(=O)N(C)c4cccc(C)c4)c(=O)n23)c1", "Inhibition": -3.82}, {"smiles": "CCOc1ccc(-n2ccn3c(SCC(=O)c4ccc(F)cc4)nnc3c2=O)cc1", "Inhibition": 2.02}, {"smiles": "O=C(Cn1nc2ccc(Sc3ccccc3)nn2c1=O)N1CCN(c2ccc(F)cc2)CC1", "Inhibition": 1.58}, {"smiles": "O=C(Cn1nc2ccc(-c3ccccc3)nn2c1=O)NC1CCCCC1", "Inhibition": -1.26}, {"smiles": "CC1CCN(C(=O)Cn2nc3n(Cc4cccs4)c(=O)c4sccc4n3c2=O)CC1", "Inhibition": -8.96}, {"smiles": "CC(C)NC(=O)CCn1c(=O)c2cc(Cl)ccc2n2c(=O)n(CC#N)nc12", "Inhibition": -9.95}, {"smiles": "O=C(Cn1nc2c3sc(N4CCCC4)nc3ncn2c1=O)Nc1ccccc1Br", "Inhibition": -11.75}, {"smiles": "O=C(CCc1nnc2ccc(-c3ccc(Cl)cc3)nn12)NCc1ccc(F)cc1Cl", "Inhibition": -1.56}, {"smiles": "O=c1c2nnc(SCc3ccccc3)n2ccn1-c1ccc(Br)cc1", "Inhibition": -3.8}, {"smiles": "O=C(Cn1nc2ccc(SCc3ccc(Cl)cc3)nn2c1=O)NCc1ccccc1", "Inhibition": -9.37}, {"smiles": "O=C(Cn1nc2c(SC3CCCCC3)nccn2c1=O)Nc1ccc(F)c(Cl)c1", "Inhibition": -12.19}, {"smiles": "COc1ccc(CNC(=O)Cn2nc3c(N4CC(C)CC(C)C4)nccn3c2=O)cc1", "note": "(stereo not drawn)", "Inhibition": -5.82}, {"smiles": "COc1cccc(Sc2nc3ccccc3n3c(=O)n(CC(=O)Nc4ccc(C)c(C)c4)nc23)c1", "Inhibition": 0.23}, {"smiles": "COc1ccc(CNC(=O)Cn2nc3c(SC4CCCCC4)nccn3c2=O)cc1", "Inhibition": -2.77}, {"smiles": "COC(=O)c1ccc(NC(=O)Cn2nc3c4sc(N5CCCC5)nc4ncn3c2=O)cc1", "Inhibition": -9.22}, {"smiles": "Cc1oc(-c2ccc(OC(C)C)cc2)nc1CSc1nc2ccccc2n2c(C(C)C)nnc12", "Inhibition": -16.17}, {"smiles": "CCc1ccc(N(Cc2ccc(F)cc2)S(=O)(=O)c2cccn3c(C)nnc23)cc1", "Inhibition": -8.04}, {"smiles": "O=C(Cn1nc2nc(Nc3ccc(F)cc3)ccn2c1=O)NCc1ccc(F)cc1Cl", "Inhibition": -1.86}, {"smiles": "O=C(Cn1nc2c(N3CCOCC3)nccn2c1=O)Nc1ccc(Br)cc1F", "Inhibition": 2.9}, {"smiles": "COc1cccc(-n2ccn3c(SCc4ccc(Cl)cc4)nnc3c2=O)c1", "Inhibition": 1.4}, {"smiles": "Cc1cc(C)cc(N(Cc2ccc(F)cc2)S(=O)(=O)c2cccn3c(C)nnc23)c1", "Inhibition": -9.2}, {"smiles": "CC(=O)c1ccc(NC(=O)Cn2nc3ccc(Sc4ccccc4)nn3c2=O)cc1", "Inhibition": -7.82}, {"smiles": "CSc1cccc(NC(=O)Cn2nc3c4c5c(sc4ncn3c2=O)CCCC5)c1", "Inhibition": -9.58}, {"smiles": "COc1ccc(C)cc1NC(=O)Cn1nc2c3cc(-c4ccc(Cl)cc4)nn3ccn2c1=O", "Inhibition": 3.41}, {"smiles": "COc1cccc(CN(c2ccc(C)c(F)c2)S(=O)(=O)c2ccc3nncn3c2)c1", "Inhibition": -16.33}, {"smiles": "Cc1ccc(C)c(Cn2nc3n(CCC(C)C)c(=O)c4sccc4n3c2=O)c1", "Inhibition": 1.02}, {"smiles": "Cc1ccc(-c2cc3c4nnc(CCC(=O)N5CCC(Cc6ccccc6)CC5)n4ccn3n2)cc1C", "Inhibition": 2.4}, {"smiles": "O=c1c2sccc2n2c(=O)n(Cc3ccccc3F)nc2n1CCc1ccccc1", "Inhibition": 0.41}, {"smiles": "Cn1c(=O)c2ccc(C(=O)NC3CCCCC3)cc2n2c(=O)n(Cc3cccc(C(F)(F)F)c3)nc12", "Inhibition": -0.17}, {"smiles": "Cc1ccc(-c2cc3c4nnc(CCC(=O)N5CCN(c6ccccc6F)CC5)n4ccn3n2)cc1C", "Inhibition": -5.39}]}]}
